About 720 (0.36%) of roughly 200,000 compounds were called active. About 8% were inconclusive and are not listed. Calls come from the whole dose curve; as a rule, active = well fitted activation curve with a large enough effect; inconclusive = small, poorly fitted or top-dose-only effect, or effect the other way, or another doubt; inactive = flat fitted curve, though single readings scatter. Some of the results follow.
Potency is the fitted concentration of half-maximal effect.

This test addresses Lysosomal alpha-glucosidase (Homo sapiens) (UniProt P10253). Nature of the test: qHTS Assay for Activators of Human alpha-Glucosidase as a Potential Chaperone Treatment of Pompe Disease. Note: nearly all actives have a fitted effect of over 80% in size. The conditions noted are these: purified enzyme, 4-MU-alpha-glucoside fluorescence, 20 min; series mostly up to 76.9 µM. The procedure, abridged: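 Compounds titrated up to 77 uM against 4 nM enzyme and 400 uM methylumbelliferyl substrate at room temperature, 20 min, pH 5.0. Basic stop, then 4-methylumbelliferone fluorescence (365/440 nm) normalized to no-enzyme and enzyme controls; Hill-equation AC50.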
As for `CN1c2ccccc2-c2nc3ccccc3n2C1c1ccco1` (configuration not stated), the Potency was 39.8 µM (active).

In the case of `CCCCCn1c(=O)[nH]c2cc(C(=O)O)ccc2c1=O`, the Potency was 35.5 µM (active).

In the case of `COc1cccc(C2C(C#N)=C(C)NC3=C2C(=O)CC(C)(C)C3)c1` (configuration not stated), the Potency was 39.8 µM (active).

For the compound `COCCn1c(-c2ccco2)nc2nc3ccccc3nc21`, the Potency is 35.5 µM (active).

For the compound `OCCN(CCO)c1ccc2ccccc2c1`, the Potency was 35.5 µM (active).

Regarding `O=c1oc2cc(O)ccc2cc1-c1ccc(F)cc1`, the Potency was 25.1 µM (active).

With `Nc1ccc2nc(-c3ccccc3)sc2c1`, the Potency is 35.5 µM (active).

With `CC(C)Nc1oc(-c2cccc3ccccc23)nc1C#N`, the Potency was 35.5 µM (active).

As to `CC1CN(c2oc(-c3cccs3)nc2C#N)CC(C)O1` (configuration not stated), the Potency is 35.5 µM (active).

For the compound `CCOC(=O)c1cc2c(=O)n3ccccc3nc2n(Cc2ccco2)c1=NC(=O)c1ccccc1OC`, the Potency was 31.6 µM (active).

For `CCC(NC(=O)OC(C)(C)C)C(=O)Oc1ccc2c3c(c(=O)oc2c1)CCC3` (configuration not stated), the Potency is 35.5 µM (active).

Regarding `CCOCCCn1c(=NC(C)=O)c(C#N)cc2c(=O)n3ccccc3nc21`, the Potency is 31.6 µM (active).

Consider `CCOC(=O)c1c(N)n(C2CC(C)(C)NC(C)(C)C2)c2nc3ccccc3nc12`, for which the Potency was 31.6 µM (active).

Regarding `CCCS(=O)(=O)n1nc(-c2ccc(Br)cc2)cc1N`, the Potency is 39.8 µM (active).

`CCCCNC(=O)CCC(=O)Nc1ccc2nc(N3CCC(C)CC3)cc(C)c2c1`: the Potency was 39.8 µM (active).

Consider `CCCCn1c(NS(=O)(=O)c2ccccc2)c(S(=O)(=O)c2ccc(C)cc2)c2nc3ccccc3nc21`, for which the Potency was 35.5 µM (active).

In the case of `CCOC(=O)c1cc2c(s1)-c1c(C)cccc1OC2`, the Potency was 35.5 µM (active).

`Nc1c(C(=O)NCCN2CCOCC2)c2nc3ccccc3nc2n1-c1ccccc1`: the Potency was 35.5 µM (active).

Regarding `Cc1cc(=O)oc2cc(OC(=O)c3cncc(Br)c3)ccc12`, the Potency is 17.8 µM (active).

As to `CCOC(=O)c1c(C)nc(C)c(C(=O)OCC)c1-c1ccccc1`, the Potency was 31.6 µM (active).

For `C=CCn1c(N)c(C(=O)OCCC)c2nc3ccccc3nc21`, the Potency is 35.5 µM (active).

On to `O=C(O)c1cccc(NC(=O)C2C3C=CC(C3)C2C(=O)O)c1` (configuration not stated), for which the Potency is 31.6 µM (active).

Take `COc1cccc(-c2ccc(C#N)c(=O)[nH]2)c1`: the Potency was 39.8 µM (active).

For the compound `Cc1c(OC(=O)CNC(=O)OC(C)(C)C)ccc2c3c(c(=O)oc12)CCC3`, the Potency is 11.2 µM (active).

On to `COC(=O)C1=CN(C2CC2)C=C(C(=O)OC)C1c1ccccc1OC`, for which the Potency was 35.5 µM (active).

As to `Fc1ccc(C2=NN(c3ccccc3)C(c3ccco3)C2)cc1` (configuration not stated), the Potency was 35.5 µM (active).

Regarding `COCCOC(=O)C1=C(C)NC2=C(C(=O)CC(C)(C)C2)C1c1cccnc1` (configuration not stated), the Potency was 35.5 µM (active).

`COC(=O)c1ccccc1NC(=O)/C=C/c1cc(OC)c(OC)c(OC)c1`: the Potency is 35.5 µM (active).

`Cc1cc(NCCCO)n2c(nc3ccccc32)c1C#N`: the Potency is 35.5 µM (active).

Take `CCCc1cc(=O)oc2c(C)c(O)c(CN3CCCCC3)cc12`: the Potency is 17.8 µM (active).

Consider `Cc1cc(=O)oc2cc3c(cc12)OCCN3`, for which the Potency was 35.5 µM (active).

On to `COC(=O)C1=CN(C2CC2)C=C(C(=O)OC)C1c1ccc(C(=O)OC)cc1`, for which the Potency was 35.5 µM (active).

For `CC(C)c1cc(=O)oc2c3c4c(cc12)CCCN4CCC3`, the Potency was 35.5 µM (active).

Take `Cc1ccc2nc3c(cc(C#N)c(=O)n3CCN3CCOCC3)c(=O)n2c1`: the Potency was 28.2 µM (active).

Turning to `Cc1csc2ncc(C(=O)Nc3ccon3)c(=O)n12`, the Potency is 35.5 µM (active).

In the case of `Cc1ccc2sc(-c3ccc(NC(=O)/C=C\C(=O)O)cc3)nc2c1`, the Potency was 39.8 µM (active).

As for `O=c1[nH]cnc2nc(-c3ccccc3)c(-c3ccccc3)nc12`, the Potency was 35.5 µM (active).

As to `Nc1ccc(-c2nc3ccc(C(=O)O)cc3s2)cc1`, the Potency was 35.5 µM (active).

Regarding `Cc1cc(C)n(-c2nc3ccccc3[nH]c2=O)n1`, the Potency was 39.8 µM (active).

For `COc1cc(C(=O)Nc2sc3c(c2C(=O)NCc2ccco2)CCCC3)cc(OC)c1OC`, the Potency is 28.2 µM (active).

Consider `CSCCC(NC(C)=O)C(=O)Oc1ccc2c3c(c(=O)oc2c1)CCCC3` (configuration not stated), for which the Potency was 35.5 µM (active).

As to `COC(=O)C1=C(C)NC2=C(C(=O)CC(C)(C)C2)C1c1ccccn1` (configuration not stated), the Potency was 35.5 µM (active).

For `CCc1cc2c(CN3CCN(C)CC3)cc(=O)oc2cc1O`, the Potency is 35.5 µM (active).

In the case of `CCN1CCN(C(c2cc3cc4c(cc3[nH]c2=O)OCO4)c2nnnn2C(C)(C)CC)CC1` (configuration not stated), the Potency is 39.8 µM (active).

For the compound `COc1ccc(C2C3=C(CCCC3=O)Nc3nc(-c4cc(OC)c(OC)c(OC)c4)nn32)cc1OC` (configuration not stated), the Potency is 35.5 µM (active).

Regarding `O=C(NC1CC1)c1cc2c(s1)-c1ccccc1OC2`, the Potency was 35.5 µM (active).

With `N#Cc1c(-c2ccco2)cc(-c2ccccn2)nc1N`, the Potency was 28.2 µM (active).

`O=c1oc2c(CN3CCOCC3)c(O)c(Cl)cc2c2c1CCCC2`: the Potency is 31.6 µM (active).

Regarding `CCc1cc2c(C)cc(=O)oc2cc1OC(=O)C1CCCN1C(=O)OC(C)(C)C` (configuration not stated), the Potency was 31.6 µM (active).

`COCCn1c(N)c(C#N)c2nc3ccccc3nc21`: the Potency is 35.5 µM (active).

In the case of `O=C(O)C1C2C=CC(O2)C1C(=O)NCCCn1ccnc1` (configuration not stated), the Potency is 20 µM (active).

Take `Cc1cc(=O)oc2c(CN(CC(C)C)CC(C)C)c(O)ccc12`: the Potency is 31.6 µM (active).

Take `O=C(c1cc2c(=O)n3ccccc3nc2s1)N1CCN(Cc2ccc3c(c2)OCO3)CC1`: the Potency was 35.5 µM (active).

Turning to `CCC(=O)c1ccc(/C=C/c2nc3ccccc3n2C)o1`, the Potency was 35.5 µM (active).

As to `CN(C)CCNc1oc(/C=C/c2ccccc2)nc1C#N`, the Potency was 35.5 µM (active).

As to `COc1ccc(-c2n[nH]c(C(F)(F)F)c2-c2cc3ccccc3o2)c(O)c1`, the Potency was 35.5 µM (active).

On to `COCCN1C=C(C(=O)OC)C(c2ccccc2C(F)(F)F)C(C(=O)OC)=C1`, for which the Potency is 35.5 µM (active).

On to `Cc1c(C)c2cc(Cl)c(O)c(CN3CCN(C)CC3)c2oc1=O`, for which the Potency is 25.1 µM (active).

On to `Cn1c(C(=O)N2COCC2(C)C)cc2c(=O)n3ccccc3nc21`, for which the Potency was 35.5 µM (active).

In the case of `Fc1cccc(-n2c(-c3ccco3)nc3nc4ccccc4nc32)c1`, the Potency is 6.31 µM (active).

Consider `O=S(=O)(c1ccc(N2CCC(c3ccc(Cl)cc3)=N2)cc1)N(CCO)CCO`, for which the Potency was 35.5 µM (active).

In the case of `CSc1nnc(-c2cc3c(s2)-c2ccccc2CC3)o1`, the Potency is 35.5 µM (active).

As to `CCOc1ccccc1C1C(C(=O)OC)=CN(C)C=C1C(=O)OC`, the Potency was 35.5 µM (active).

As to `CCNc1cc2oc(=O)c(CN3CCOCC3)c(C)c2cc1C`, the Potency is 31.6 µM (active).

Take `COCCNc1cc(C)nc2c3c(C)cc(C)nc3nn12`: the Potency was 35.5 µM (active).

On to `CCCN(CCC)CCCNC(=O)c1cc2cc3ccc(OC)cc3nc2o1`, for which the Potency was 28.2 µM (active).

For `CCN(CC)C(=O)c1cc2c(=O)n3ccccc3nc2s1`, the Potency was 31.6 µM (active).

`Cc1cc(C)[n+](-c2ccc(F)cc2)c2[nH]c(=O)[nH]c(=O)c12`: the Potency is 35.5 µM (active).

As to `CCC(=O)N1N=C(c2ccc(NS(=O)(=O)CC)cc2)CC1c1ccc(C)cc1` (configuration not stated), the Potency was 35.5 µM (active).

On to `N#Cc1c(N)n(CCCN2CCOCC2)c2nc3ccccc3nc12`, for which the Potency is 35.5 µM (active).

As for `Cc1ccc(C)n1-c1nccc(-c2ccco2)n1`, the Potency is 22.4 µM (active).

As to `Cc1cccc(C2=NN(c3ccc(Br)cc3)[C@@H](C(=O)N3CCOC3=O)[C@@H]2c2ccc(F)cc2)c1`, the Potency was 31.6 µM (active).

With `Cc1ccc2c(c1)c1ncnc(N3CCC4(CC3)OCCO4)c1n2C`, the Potency was 39.8 µM (active).

In the case of `CCCCN(C(=O)NC(=O)C1=C(N2CCOCC2)/C(=C/c2ccccc2)CC1)S(C)(=O)=O`, the Potency is 31.6 µM (active).

For `CC(C)CCNc1nc(-c2ccco2)c2c(c1C#N)CCCC2`, the Potency was 31.6 µM (active).

Take `CC1CCN(c2oc(-c3cccc4ccccc34)nc2C#N)CC1`: the Potency is 25.1 µM (active).

On to `COCCN(CCOC)C(=O)c1cc2c(=O)n3ccccc3nc2s1`, for which the Potency is 35.5 µM (active).

Turning to `Cn1c(C(=O)NCc2ccccn2)cc2c(=O)n3ccccc3nc21`, the Potency was 28.2 µM (active).

On to `COc1cccc(-c2ccc(C#N)c(OC(=O)c3ccc(Cl)cc3)n2)c1`, for which the Potency was 35.5 µM (active).

As to `O=C(c1ccco1)N1CCN(C/C=C/c2ccccc2)CC1`, the Potency is 17.8 µM (active).

For the compound `CSc1nc2oc3c(c2c2nncn12)CC(C)(C)SC3`, the Potency was 39.8 µM (active).

As to `Cc1csc(NC(=O)c2ccccc2O)n1`, the Potency was 39.8 µM (active).

For `CCOC(=O)c1c(N)n(CC(C)NC(=O)C2CC2)c2nc3ccccc3nc12` (configuration not stated), the Potency is 35.5 µM (active).

For `Cc1cc(C)c2c(n1)nn1c(NCCCN(C)C)cc(C)nc21`, the Potency is 39.8 µM (active).

For `Fc1ccc(-n2c(-c3ccco3)nc3nc4ccccc4nc32)cc1`, the Potency was 7.94 µM (active).

As to `c1coc(-c2nc3nc4ccccc4nc3n2CC2CCCO2)c1` (configuration not stated), the Potency is 25.1 µM (active).

Regarding `COc1cc2c(cc1/C=C/C(=O)O)OC(C)C2` (configuration not stated), the Potency was 39.8 µM (active).

For the compound `CCc1c(C)c2ccc(O)c(CN(C)C)c2oc1=O`, the Potency is 35.5 µM (active).

As to `CCNc1nc2nc3ccc(C)cn3c(=O)c2cc1C(=O)NCC1CCCO1` (configuration not stated), the Potency was 35.5 µM (active).

Take `CCOc1ccc(CN2CCN(Cc3[nH]c4ccc(OC)cc4c3C)CC2CCO)cc1` (configuration not stated): the Potency result was “inactive”.

In the case of `COC(=O)c1ccc2nc(Nc3nc4ccc(F)cc4s3)sc2c1`, the Potency was 12.6 µM (active).

As for `Cn1c(C(=O)NCC2CCCO2)cc2c(=O)n3ccccc3nc21` (configuration not stated), the Potency is 31.6 µM (active).

Consider `Cc1cc(NCCCCO)n2c(nc3ccccc32)c1C#N`, for which the Potency was 35.5 µM (active).

Consider `CCc1cc(=O)oc2c(CN3CCN(C)CC3)c(O)c(Cl)cc12`, for which the Potency was 31.6 µM (active).

As to `Cc1ccc(-n2c(=O)c(C#N)cc3c(=O)n4cccc(C)c4nc32)cc1`, the Potency is 10 µM (active).

For the compound `CCN(CC)Cc1c(O)c(Cl)cc2c(C)cc(=O)oc12`, the Potency was 35.5 µM (active).

`N#Cc1c(N)n(CCNC(=O)c2ccccc2)c2nc3ccccc3nc12`: the Potency is 7.94 µM (active).

The values above are taken from PubChem BioAssay AID2242 (National Center for Advancing Translational Sciences (NCATS), 2010).
